Shown are actives, neighbours in structure and some others; about 7.5% of the full set was active somewhere.
ELG1 genotoxic: qHTS screen for small molecules that induce genotoxicity in human embryonic kidney (HEK293T) cells expressing luciferase-tagged ELG1. HEK293T ELG1-luciferase reporter, luminescence, 16 h. Potency, µM (highest dose often 46 µM), usual class: activators. 1.3% of 330,000 active. AID 504466, 2011; further: nearly all actives have a fitted effect of over 60% in size
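HEK293T cells expressing luciferase-tagged ELG1 were treated with compound or DMSO for 16 hr at 37°C. Luciferase activity was then read after 30 min with ONE-Glo at room temperature; rising signal flags genetic stress.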
Rab9 prom act: qHTS Assay for Rab9 Promoter Activators; Potency, µM (highest dose often 9.22 µM), most hits filed as activators; 2.8% of 320,000 active; Huh7 Rab9 promoter-luciferase reporter, luminescence, 24 h; AID 485297, 2010; further: nearly all actives have a fitted effect of over 60% in size
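Luminescence from Amplite-detected luciferase (10 minutes, ambient) reports Rab9 promoter activation. Before that, stable Rab9-luciferase Huh7 cells (1500/well, reduced-serum OP-MEM I plus 10% FBS) were exposed to compound for 24 hours at 37C.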
SMN2 splice enh: qHTS Assay for Enhancers of SMN2 Splice Variant Expression. HEK293 SMN2-luciferase splicing reporter, luminescence, 30-36 h. Potency, µM (top dose mostly 46.1 µM), most hits filed as activators. 2.8% of 210,000 active. AID 1458, 2008; further: nearly all actives have a fitted effect of over 55% in size
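qHTS luciferase splicing reporter: luminescence rises when SMN2 exon 7 is included in transfected HEK293 cells. Compound exposure lasted 30-36 h at 37C, with 4.5 mM final sodium butyrate as control, followed by a ONE-Glo read.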
FLuc counter: qHTS profiling assay for firefly luciferase inhibitor/activator using purifed enzyme and Km concentrations of substrates (counterscreen for miR-21 project); Potency, µM (highest dose often 57.5 µM), hits mostly inhibitors; purified FLuc, Km substrates, luminescence inhibition; Luciferin 4-monooxygenase (Photinus pyralis), P08659; 6.9% of 360,000 active; further: nearly all actives have a fitted effect of over 55% in size
Target sequence (P08659 whole entry, looked up): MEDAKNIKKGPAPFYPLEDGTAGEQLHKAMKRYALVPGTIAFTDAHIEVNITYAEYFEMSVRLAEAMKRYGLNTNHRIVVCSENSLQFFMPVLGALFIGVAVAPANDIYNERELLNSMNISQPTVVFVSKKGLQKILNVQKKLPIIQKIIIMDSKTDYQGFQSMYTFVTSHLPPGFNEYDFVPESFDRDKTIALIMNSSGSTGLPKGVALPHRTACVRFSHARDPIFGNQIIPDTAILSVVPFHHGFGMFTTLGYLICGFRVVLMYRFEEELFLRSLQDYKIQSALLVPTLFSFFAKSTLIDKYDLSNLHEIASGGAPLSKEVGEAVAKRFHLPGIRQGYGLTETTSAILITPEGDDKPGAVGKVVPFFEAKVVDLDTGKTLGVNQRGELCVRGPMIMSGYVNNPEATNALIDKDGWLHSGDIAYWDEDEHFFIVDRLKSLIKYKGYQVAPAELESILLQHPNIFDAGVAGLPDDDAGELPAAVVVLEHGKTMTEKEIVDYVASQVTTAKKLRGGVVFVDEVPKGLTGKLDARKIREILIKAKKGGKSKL
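Biochemical qHTS of compounds, final roughly 60 µM downward over six points, against 10 nM purified firefly luciferase using Km concentrations of substrates (10 uM D-luciferin, 10 uM ATP) in Tris acetate pH 7.5 buffer; luminescence output.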
NPC1 promoter act: qHTS Assay for NPC1 Promoter Activators. Huh7 NPC1 promoter luciferase reporter, 24 h. Potency, µM (doses to about 9.22 µM), usual class: activators. 2.4% of 320,000 active; further: nearly all actives have a fitted effect of over 60% in size
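Cells: Huh7 expressing luciferase under the NPC1 promoter, 1500/well. Seeded 2 h, compound added, incubated 24 h at 37 °C. Luciferase reagent, 10 min ambient, then luminescence.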
A number is an active result; – = inactive; ? = inconclusive; · = no result shown; ! = not active in a repeat; [ ] = another dose, or the depositor's remark. The call rests on the fitted dose curve; in most records, active means well fitted curve in the direction sought with a large enough effect; inconclusive means small, poorly fitted or top-dose-only effect, or another doubt; inactive means no such curve, though single readings can be large; an effect the other way counts as inactive or inconclusive.

SMILES	ELG1 genotoxic	Rab9 prom act	SMN2 splice enh	FLuc counter	NPC1 promoter act
O=C(NNC(=O)c1ccccc1OCc1ccccc1)c1ccccc1O	–	–	·	19µM	–
Cc1occc1-c1nnc(SCC(=O)NCCc2ccccc2)o1	–	–	–	–	–
O=C(/C=C/Sc1ccccc1)c1ccc(Cl)cc1	?	–	–	1.1µM	–
CCCCN1C=CC(=C2N=c3cccc([N+](=O)[O-])c3=N2)C=C1	?	?	11µM	21µM	?
CCn1c(SCC(=O)Nc2ccc(N3CCOCC3)cc2)nnc1-c1ccc(OC)cc1	–	–	–	15µM	–
COc1ccc(NC(=O)CN(C)S(=O)(=O)c2ccc(Cl)cc2)cc1Cl	–	–	–	–	–
CSc1c(-c2ccccn2)c(N)nn1C(=O)C1CC1	–	–	·	19µM	–
O=C(O)c1ccc(Nc2nc(-c3ccccc3)cs2)cc1	–	0.398µM	2.51µM	0.675µM	0.398µM
CC1(C)COC(/C=C/c2cccc([N+](=O)[O-])c2)=N1	–	–	·	?	–
CCOC(=O)c1cc2c(ccn2C)n1CC(=O)N1C(C)CCCC1C (configuration not stated)	–	–	·	–	–
O=C(Nc1cccc(OCC(=O)N2CCOCC2)c1)c1ccc(C(F)(F)F)cc1	–	–	·	15µM	–
Cc1c(C)n(CCc2ccccc2)c2ncnc(NCCCO)c12	?	1.58µM	·	10.7µM	1.78µM
O=C(CSc1ccccc1C(=O)O)c1ccccc1	–[9.26 µM]	?	·	?	–
Cc1sc(C(=O)Nc2ccc3ccccc3c2)cc1CC(=O)O	–	?	?	9.5µM	?
COC(=O)COc1ccc(NC(=O)c2ccco2)cc1	–	–	·	23.9µM	–
CCOc1ccc(N(C)C(=O)CCc2nnc3ccc(N4CCOCC4)nn23)cc1	–	–	·	–	–
COc1cccc(C(=O)O/N=C2\CCS(=O)(=O)c3sccc32)c1	–	–	–	1.5µM	–
O=C(/C=C/c1ccc(F)cc1)N1CCc2ccccc2C1	–	2.5µM	·	11µM	?
CC(=O)Nc1ccc2nc(-c3cccnc3)[nH]c2c1	–	–	–	?	–
CC(=O)Nc1ccc(C(=O)c2ccccc2)cc1	–	–	·	–	–
COc1ccc(-c2nc(CC(=O)O)cs2)cc1OC	–	–	–	–	–
CN(C)CCCNc1nc(N)c([N+](=O)[O-])c(NCc2ccccc2)n1	–	–	·	–	–
Cc1ccc(-c2noc(-c3cccs3)n2)cc1	0.65µM	0.79µM	13µM	0.6µM	2.8µM
Cn1c(C(=O)NCc2ccccn2)cc2c(=O)n3ccccc3nc21	?	2µM	14µM	15µM	?
Cc1ccc(C(=O)Oc2ccc(/C=N/NC(N)=O)cc2)cc1	–	–	–	?	–
SMILES	ELG1 genotoxic	Rab9 prom act	SMN2 splice enh	FLuc counter	NPC1 promoter act
COc1ccc2c(c1OC)C(=O)N1c3ccccc3SC21 (configuration not stated)	?	2.82µM	11.2µM	2.39µM	2.51µM
Cc1ccc(C(=O)CCC(=O)OCC(=O)Nc2ccccc2SCC#N)cc1	–	–	·	·	–
COCc1c(CCl)cnc(C)c1O	–	–	·	17µM	–
CCc1ccc(-c2nc(SCC(=O)N(CCOC)c3c(N)n(Cc4ccccc4)c(=O)[nH]c3=O)n[nH]2)cc1	–	–	·	2.7µM	–
O=C(c1c(F)cccc1F)N1CCN(c2ccccc2F)CC1	–	–	–	–	–
O=C(NC1(O)C(=O)c2ccccc2C1=O)c1ccc(C(F)(F)F)cc1	–	–	·	–	–
O=C(OC(c1ccc(NS(=O)(=O)c2ccccc2)cc1)(C(F)(F)F)C(F)(F)F)c1ccccc1	–	–	–	–	–
COc1ccc(-n2cc(C(=O)NCc3cccc(OC)c3)c3ccccc3c2=O)cc1	·	·	·	–	·
COc1ccc(NC(=S)Nc2ccc(N)c([N+](=O)[O-])c2)cc1	?	–	16µM	?	–
O=C(Nc1ccc2ccccc2c1)c1ccc(Cl)cc1	0.92µM	0.32µM	·	0.54µM	0.5µM
Cc1ccc(-c2ccc(C(=O)O)[nH]2)cc1	–	–	–	19µM	–
Nc1ccc(C(=O)N/N=C\c2cc(N=Nc3cccc4ccccc34)ccc2O)cc1	–	–	–	7.6µM	–
COc1cc(/C=N/NC(=O)c2cccnc2)ccc1OCC(=O)Nc1c(C)cc(C)cc1C	–	–	–	–	–
COc1ccc(N2C(S)=C(C#N)C(=O)NC2c2ccc(OC)c(OC)c2)cc1 (configuration not stated)	–	–	·	?	–
Cc1cc2c(c(Sc3ccccc3)n1)C(=O)OC2	–	–	–	–	–
O=C(COC(=O)C1CCCCC1)Nc1ccc(N2CCCCC2)cc1	–	–	–	21µM	–
Cc1nc(/N=C(\N)NC(=O)c2ccccc2)nc2ccccc12	–	?	18µM	?	–
COc1cc(-c2noc(-c3ccc(N(C)C)c([N+](=O)[O-])c3)n2)cc(OC)c1OC	·	·	·	15µM	·
CCCC1CCC(C2=N/C(=C\c3ccc(OC)c(OC)c3)C(=O)O2)CC1 (configuration not stated)	–	–	–	–	–
COc1ccc(NCc2ccc(OC)c(OC)c2)cc1	–	–	–	?	–
NC(=O)CSc1nc(-c2ccccc2Cl)ns1	–	3.16µM	?	?	?
COCCCn1c(SCC(=O)Nc2ccc(C)cc2)nc2ccccc2c1=O	–	–	·	24µM	–
Cn1nnnc1SCC(=O)c1ccc2c(c1)OCCO2	–	?	·	?	–
Oc1ccccc1/C=N/Nc1nccnc1Cl	13µM	–	–	17µM	–
N#Cc1ccccc1S(=O)(=O)N1CCN(C(=O)CCC2CCCC2)CC1	–	–	·	–	–
SMILES	ELG1 genotoxic	Rab9 prom act	SMN2 splice enh	FLuc counter	NPC1 promoter act
CCOc1cccc(C(=O)N/N=C/c2ccoc2)c1	?	–	·	13µM	–
C/C=C(\C)C(=O)NCCN1C2=NC[C@@H](C)N2C[C@@H]1Cc1ccc(OC)cc1	–	–	·	–	–
COC(=O)c1cc(S(=O)(=O)NCC2CCN(Cc3cccc(F)c3)CC2)c[nH]1	–	–	·	–	–
Cc1cc(C)n(C(=O)CNC(=O)c2ccc(C(C)(C)C)cc2)n1	–	–	·	7.6µM	–
O=C(COC(=O)C1=COCCO1)Nc1ccccc1OC(F)F	–	–	–	–	–
CCCc1nnc(NC(=S)Nc2ccccc2)s1	?	2.5µM	?	?	?
CNc1ncnc2c1cnn2-c1ccc(C)c(C)c1	·	·	·	11µM	·
COc1cc2c(cc1OC)C1=C(C#N)CCC(=NC(=O)c3ccc(Cl)cc3)N1CC2	–	–	–	–	–
